The record followed here is publication PMC5700166.

Test [1] has as its target T1, GST-Nv-NF-kB (Ser allele) (Nematostella vectensis, UniProt A7UNT2 2-411).
T1 sequence: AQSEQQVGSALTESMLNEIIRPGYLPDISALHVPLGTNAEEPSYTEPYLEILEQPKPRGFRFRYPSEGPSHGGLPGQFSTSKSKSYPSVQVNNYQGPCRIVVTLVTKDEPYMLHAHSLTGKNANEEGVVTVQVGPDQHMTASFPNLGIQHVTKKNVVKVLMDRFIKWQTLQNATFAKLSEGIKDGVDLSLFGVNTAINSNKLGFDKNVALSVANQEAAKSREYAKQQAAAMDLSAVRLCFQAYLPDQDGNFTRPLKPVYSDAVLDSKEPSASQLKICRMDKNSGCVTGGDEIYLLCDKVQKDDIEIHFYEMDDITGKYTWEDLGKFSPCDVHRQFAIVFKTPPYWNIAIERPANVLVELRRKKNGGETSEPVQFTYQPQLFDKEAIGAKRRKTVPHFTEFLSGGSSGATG
Put plainly: protein-binding microarray (PBM); PBM: ~300 nM protein, 6 mM HEPES pH 7.8, 80 mM KCl, 0.5 mM EDTA, 0.5 mM EGTA, 6% glycerol, 35 ng/ul poly-dIdC, 1% milk, 1 h, room temperature; Ap Aiptasia and Nv Nematostella (sea anemones) / Co Capsaspora / Aq Amphimedon (sponge) / Dm Drosophila / Hu human; RHD is the Rel homology domain; high values mean tight binding. As to conditions: dsDNA, one strand shown.

Test [2] has as its target GST-Hu-p50 (Homo sapiens, UniProt P19838 7-356). The description is as above. Particulars: dsDNA, one strand shown.

Sequence of GST-Hu-p50 (P19838 7-356): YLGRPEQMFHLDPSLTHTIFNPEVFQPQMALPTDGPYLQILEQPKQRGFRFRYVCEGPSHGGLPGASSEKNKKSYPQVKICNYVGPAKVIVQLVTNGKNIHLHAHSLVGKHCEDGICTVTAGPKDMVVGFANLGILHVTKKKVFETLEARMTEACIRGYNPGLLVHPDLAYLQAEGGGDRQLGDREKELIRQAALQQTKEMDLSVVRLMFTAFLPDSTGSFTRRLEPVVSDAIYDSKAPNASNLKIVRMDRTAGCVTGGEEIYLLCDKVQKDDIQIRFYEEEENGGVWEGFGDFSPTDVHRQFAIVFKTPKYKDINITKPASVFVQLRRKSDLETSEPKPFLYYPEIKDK

With “CCGATTAACATCATGGTGGGAAATGATGTTAATCGGGTCTTGATTCGCTTGACGCTGCTG”, the values for the binding signal in test [1] and in test [2] were 2.25 z-score and 2.18 z-score, respectively.
For “CCGATTAACATCACAAATTCCCATGATGTTAATCGGGTCTTGATTCGCTTGACGCTGCTG”, in that order: 4.59 z-score and 3.86 z-score.
In the case of “CCGATTAACATCAAGTACTTCCCTGATGTTAATCGGGTCTTGATTCGCTTGACGCTGCTG”, the figures for the binding signal in test [1] and in test [2] were 1.34 z-score and 1.17 z-score, respectively.
Turning to “CCGATTAACATCAGGTTTTCCCATGATGTTAATCGGGTCTTGATTCGCTTGACGCTGCTG”, the binding signal in test [1] was 5.41 z-score; in test [2] it was 3.27 z-score.
As for “CCGATTAACATCAGGGAAAAAACTGATGTTAATCGGGTCTTGATTCGCTTGACGCTGCTG”, the figures for the binding signal in test [1] and in test [2] were 6.38 z-score and 4.02 z-score, respectively.
Consider “CCGATTAACATCATGTTGGGAAATGATGTTAATCGGGTCTTGATTCGCTTGACGCTGCTG”, for which the figures for the binding signal in test [1] and in test [2] were 2.11 z-score and 1.47 z-score, respectively.
“CCGATTAACATCAGGACACTCCCTGATGTTAATCGGGTCTTGATTCGCTTGACGCTGCTG”: the binding signal was 1.43 z-score in test [1] and 1.94 z-score in test [2].
For “CCGATTAACATCAGGGGACAACCTGATGTTAATCGGGTCTTGATTCGCTTGACGCTGCTG”, in that order: 4.41 z-score and 4.2 z-score.
As for “CCGATTAACATCACCTCTTTCCCTGATGTTAATCGGGTCTTGATTCGCTTGACGCTGCTG”, the values for the binding signal in test [1] and in test [2] were 3.91 z-score and 2.44 z-score, respectively.
In the same order, the values of “CCGATTAACATCAGGGCGTCCCCTGATGTTAATCGGGTCTTGATTCGCTTGACGCTGCTG” are 4.47 z-score and 4.86 z-score.
For “CCGATTAACATCAGGATCTTCCCTGATGTTAATCGGGTCTTGATTCGCTTGACGCTGCTG”, in that order: 1.87 z-score and 1.9 z-score.
For “CCGATTAACATCAAAAAAAGTCCTGATGTTAATCGGGTCTTGATTCGCTTGACGCTGCTG”, in that order: 1.42 z-score and 2.19 z-score.
As for “CCGATTAACATCAGGAAATTTGATGATGTTAATCGGGTCTTGATTCGCTTGACGCTGCTG”, the binding signal in test [1] turned out to be 1.01 z-score; in test [2], 1 z-score.
In the same order, the values of “CCGATTAACATCATAATTCCCAATGATGTTAATCGGGTCTTGATTCGCTTGACGCTGCTG” are 3.07 z-score and 2.73 z-score.
In the case of “CCGATTAACATCAACCCCCGGCTTGATGTTAATCGGGTCTTGATTCGCTTGACGCTGCTG”, the binding signal in test [1] turned out to be 2.23 z-score; in test [2], 3.29 z-score.
In the same order, the values of “CCGATTAACATCAGGGAATTAAATGATGTTAATCGGGTCTTGATTCGCTTGACGCTGCTG” are 3.98 z-score and 2.43 z-score.
As for “CCGATTAACATCAGGGAAACCACTGATGTTAATCGGGTCTTGATTCGCTTGACGCTGCTG”, the binding signal in test [1] was found to be 4.02 z-score; in test [2] it was 3.94 z-score.
In the case of “CCGATTAACATCAGGAAGTTCCCTGATGTTAATCGGGTCTTGATTCGCTTGACGCTGCTG”, the binding signal in test [1] was 2.53 z-score; in test [2], 3.79 z-score.
“CCGATTAACATCAGGGAATCCACTGATGTTAATCGGGTCTTGATTCGCTTGACGCTGCTG”: the values for the binding signal in test [1] and in test [2] were 3.63 z-score and 2.79 z-score, respectively.
In the case of “CCGATTAACATCACATTATCCCCTGATGTTAATCGGGTCTTGATTCGCTTGACGCTGCTG”, the binding signal in test [1] was 6.4 z-score; in test [2], 3.94 z-score.
For “CCGATTAACATCAAAATAATCCCTGATGTTAATCGGGTCTTGATTCGCTTGACGCTGCTG”, in that order: 3.57 z-score and 3.58 z-score.
Consider “CCGATTAACATCACTGGGAAAACTGATGTTAATCGGGTCTTGATTCGCTTGACGCTGCTG”, for which the binding signal was found to be 3.57 z-score in test [1] and 2.39 z-score in test [2].
In the same order, the values of “CCGATTAACATCAAGGGGGTGACTGATGTTAATCGGGTCTTGATTCGCTTGACGCTGCTG” are 3.83 z-score and 3.9 z-score.
With “CCGATTAACATCAGAATGCCCCCTGATGTTAATCGGGTCTTGATTCGCTTGACGCTGCTG”, the binding signal is 3.07 z-score in test [1] and 4.7 z-score in test [2].
For “CCGATTAACATCAGGGAATTACATGATGTTAATCGGGTCTTGATTCGCTTGACGCTGCTG”, the binding signal is 4.68 z-score in test [1] and 3.82 z-score in test [2].
On to “CCGATTAACATCAAAAATTGCCCTGATGTTAATCGGGTCTTGATTCGCTTGACGCTGCTG”, for which the binding signal in test [1] worked out at 2.01 z-score; in test [2] it was 2.11 z-score.
For “CCGATTAACATCACGGTACTTCCTGATGTTAATCGGGTCTTGATTCGCTTGACGCTGCTG”, in that order: 4.94 z-score and 2.86 z-score.
Regarding “CCGATTAACATCAGAAGTTTCCCTGATGTTAATCGGGTCTTGATTCGCTTGACGCTGCTG”, the binding signal amounted to 5.14 z-score in test [1] and 4.43 z-score in test [2].
In the same order, the values of “CCGATTAACATCAGGGTAAAACCTGATGTTAATCGGGTCTTGATTCGCTTGACGCTGCTG” are 3.53 z-score and 2.56 z-score.
In the same order, the values of “CCGATTAACATCAAATATTCCCATGATGTTAATCGGGTCTTGATTCGCTTGACGCTGCTG” are 4.14 z-score and 2.88 z-score.
For “CCGATTAACATCAGGAAATTTCCTGATGTTAATCGGGTCTTGATTCGCTTGACGCTGCTG”, in that order: 2.16 z-score and 2.5 z-score.
For the sequence “CCGATTAACATCAGGGATTTACCTGATGTTAATCGGGTCTTGATTCGCTTGACGCTGCTG”, the binding signal in test [1] is 5.26 z-score; in test [2], 4.74 z-score.
Take “CCGATTAACATCACCTTGGGAAATGATGTTAATCGGGTCTTGATTCGCTTGACGCTGCTG”: the binding signal in test [1] and in test [2] was 2.17 z-score in each case.
On to “CCGATTAACATCACCCCTCCCCATGATGTTAATCGGGTCTTGATTCGCTTGACGCTGCTG”, for which the binding signal worked out at 3.22 z-score in test [1] and 3.16 z-score in test [2].
In the same order, the values of “CCGATTAACATCAGGGAAACCCATGATGTTAATCGGGTCTTGATTCGCTTGACGCTGCTG” are 3.84 z-score and 3.11 z-score.
Consider “CCGATTAACATCACTTTCCCAAATGATGTTAATCGGGTCTTGATTCGCTTGACGCTGCTG”, for which the figures for the binding signal in test [1] and in test [2] were 3.07 z-score and 1.67 z-score, respectively.
On to “CCGATTAACATCAGGGGAGTAAATGATGTTAATCGGGTCTTGATTCGCTTGACGCTGCTG”, for which the binding signal in test [1] was 3.92 z-score; in test [2], 2.72 z-score.
